# Sampled rows, rich in hits. Any-hit rate of the full collection: about 8%.
# SW480 rereplic – A quantitative high throughput screen for small molecules that induce DNA re-replication in SW480 colon adenocarcinoma cells; 1.8% of 340,000 active; Potency, µM (titrated, usually from 46.1 µM), most hits filed as activators; AID 624297, 2012; SW480 DNA re-replication, Hoechst DNA content imaging, 48 h; also: nearly all actives have a fitted effect of over 55% in size
#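 First, 250 cells per well were seeded. Next, compound or vehicle (23 nL) was pinned in, plates sat 48 hr at 37 C. Finally Hoechst was added for 40 min before fluorescence scanning.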
# KB-3-1 tox – qHTS assay for MDR1-selective chemotherapeutics: Primary screen using the parental adenocarcinoma cell KB-3-1. AID 1347075, 2019. 1.4% of 400,000 active. Potency, µM (series often up to 46.1 µM), most hits filed as cytotoxic. KB-3-1 viability, CellTiter-Glo ATP luminescence, 72 h; also: nearly all actives have a fitted effect of over 60% in size
#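 Using CellTiter-Glo luminescence, growth of non-resistant KB-3-1 adenocarcinoma cells is assessed 72 h after pin-tool compound addition at 37 °C. Normalized responses across the concentration series yield fitted curves.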
# MCF10A rerep – A quantitative high throughput screen for small molecules that induce DNA re-replication in MCF 10a normal breast cells. MCF 10A DNA re-replication, Hoechst nuclear intensity, 48 h. Potency, µM (titrated, usually from 46.1 µM), actives largely listed as activators. 2.9% of 350,000 active; also: nearly all actives have a fitted effect of over 50% in size
# KB-V1 cytotox – qHTS assay for MDR1-selective chemotherapeutics: Primary screen using the drug-selected MDR subline cells KB-V1; KB-V1 MDR cells viability, CellTiter-Glo, 72 h; Potency, µM (series often up to 46.1 µM), hits mostly cytotoxic; 3.4% of 400,000 active; AID 1347076, 2019; also: nearly all actives have a fitted effect of over 60% in size
#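 KB-V1, DMEM (no phenol red) + 10% FBS; cpd pin-transferred, titration series; 72 h, 37 degrees C; CellTiter-Glo, luminescence. Data normalized, curve-fit.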
# HT1080-NT tox – qHTS for induction of synthetic lethality in tumor cells producing 2HG: qHTS for the HT-1080-NT fibrosarcoma cell line | HT-1080-NT fibrosarcoma viability, CellTiter-Glo ATP luminescence, 48 h | Potency, µM (titrated, usually from 46.1 µM), usual class: cytotoxic | 1.6% of 360,000 active | AID 686970, 2013;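 also: NT is the 2HG producing partner of a matched IDH1 knockdown line; nearly all actives have a fitted effect of over 55% in size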
#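 Compounds were tested in concentration-response format on HT-1080-NT cells for 48 hours at 37 degrees C. Cell viability came from CellTiter-Glo luminescence; curves were classified by r2, response magnitude and activity.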
# HT1080 IDH1KD tx – qHTS for induction of synthetic lethality in tumor cells producing 2HG: qHTS for the HT-1080-IDH1KD cell line | HT-1080 IDH1 knockdown viability, ATP luminescence, 48 h | Potency, µM (doses to about 46.1 µM), usual class: cytotoxic | 2% of 360,000 active | AID 686971, 2013
#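 Cytotoxicity counter-line: IDH1KD HT-1080, 48 h, CellTiter-Glo. Curves classed by r2, magnitude and activity.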
# Numbers stand for hits; - = inactive; ? = inconclusive; . = no result shown; [ ] = remark or other dose. Calls follow the shape of the dose curve; as a rule, active = well fitted curve in the direction sought with a large enough effect; inconclusive = small, poorly fitted or top-dose-only effect, or another doubt; inactive = no such curve, though single readings can be large; an effect the other way counts as inactive or inconclusive.
SMILES,SW480 rereplic,KB-3-1 tox,MCF10A rerep,KB-V1 cytotox,HT1080-NT tox,HT1080 IDH1KD tx
O=C1CCCN1CCC1CCN(C(=O)Nc2ccccc2)CC1,-,-,-,-,-,-
Nc1cccc2c1C(=O)N(CCOc1ccc(F)cc1)C2=O,18µM,?,16µM,-,-,-
CCNC(=S)NCc1ccc(OC)c(OC)c1,-,-,-,-,-,-
CCC(C)C(=O)Nc1nc(C)c(-c2csc(Nc3cc(Cl)ccc3OC)n2)s1 (configuration not stated),-,-,-,?,-,-
COc1ccc(Br)c(C(=O)Nc2cccc(Cl)c2Cl)c1,-,-,-,?,-,-
CN(C)CC/C=C1/c2ccccc2Sc2c(O)cc(Cl)cc21,?,?,-,14.6µM,?,23.1µM
CCOC(=O)Cn1c(=O)oc2cc(S(=O)(=O)N3CCN(C(=O)OCC)CC3)ccc21,-,-,-,-,-,-
Cc1ccc(NC(=O)Cn2c(O)c(N=NS(=O)(=O)c3ccc(C)cc3)c3ccccc32)cc1,?,-,21µM,?,-,-
COc1cccc(C2C=C(c3ccc(OC)cc3OC)Nc3nnnn32)c1 (configuration not stated),?,?,?,23µM,-,-
CCOc1ccc(C(=S)NC2CCCCC2)cc1OC,-,-,?,16µM,-,-
Cc1ccc(-c2nc(SCC(=O)Nc3cc(S(=O)(=O)N4CCCCC4)ccc3Cl)n[nH]2)cc1,-,?,?,16µM,-,-
COCCCN1C(=O)c2[nH]nc(-c3cc(C)cc(C)c3O)c2C1c1ccc(O)c(OC)c1 (configuration not stated),?,?,-,21µM,-,-
CCc1nc2c(OCCOc3ccc(F)cc3)cccn2c1N(C=O)Cc1ccc(OC)cc1,.,-,.,18.4µM,-,-
Clc1ccccc1CSc1nncn1NC/C=C/c1ccccc1,-,-,-,20.6µM,-,-
Cc1sc2nc3c(SC(C)C(=O)O)cc(C(=O)c4ccccc4O)cn3c(=O)c2c1C (configuration not stated),-,-,16.4µM,-,-,-
CCN(CC)c1ccc(NS(=O)(=O)c2ccc(OC)cc2)cc1,-,-,-,-,-,-
CC1(C)CC(NC(=O)COc2ccc3c4c(c(=O)oc3c2)CCCC4)CC(C)(C)N1,-,-,-,?,-,-
O=c1cc(C(F)(F)F)oc2c1ccc1ccccc12,-,-,-,-,-,-
CCOC(=O)Cc1ccc(Nc2nc3cc(-c4sccc4C)sc3c(=O)n2C)cc1,.,10.3µM,.,14.6µM,8.2µM,4.61µM
COc1ccc(/C=C2\CCC(C3CCCC3)C2=O)cc1Cn1nc(C)cc1C (configuration not stated),-,-,-,?,-,-
CCOc1cc(N2CCOCC2)c(OCC)cc1NC(=O)Cc1ccc(OC)c(OC)c1,-,?,-,5.8µM,-,-
CN(C)N1C(=O)c2c(Cl)c(Cl)c(Cl)c(Cl)c2C1=O,-,-,-,?,-,-
CN1CCN(CCCNC(=O)c2ccc(/C=C3/Sc4ccccc4N(Cc4cccc(Cl)c4)C3=O)cc2)CC1,?,-,?,?,-,-
CCOC(=O)c1c(CC(C)C)csc1NC(C)=O,-,-,-,-,-,-
CCOC(=O)c1c(-c2ccc(C)cc2)csc1NC(=O)CCN1CC(C)OC(C)C1 (configuration not stated),-,?,21µM,?,-,?
SMILES,SW480 rereplic,KB-3-1 tox,MCF10A rerep,KB-V1 cytotox,HT1080-NT tox,HT1080 IDH1KD tx
COc1ccc(NC(=O)c2ccc([N+](=O)[O-])o2)cc1,2.6µM,8.2µM,16µM,?,-,?
CCn1ccc2cc(S(=O)(=O)N3CCC(C(=O)NCCc4ccc(C)cc4)CC3)ccc21,.,-,.,-,.,.
COc1ccc(C(CCNCc2ccc(OC(C)C)cc2)C(C)C)cc1 (configuration not stated),-,-,-,14.6µM,?,?
C=CCC[C@H](Cc1ccc(F)cc1)C(=O)OC[C@H]1CCCN1C(=O)[C@@H](CC=C)CC(=O)NCCO,-,-,-,-,-,-
CCn1cc(C2N3CC4(CC)CN2CC(CC)(C3)C4=O)c2ccccc21 (configuration not stated),.,-,.,-,.,.
COc1cccc(NC(=O)CN(C)C(=O)c2ccccc2-c2nc3ccccc3s2)c1,-,-,?,18µM,-,-
COCCCNC(=O)c1c(N)n(-c2ccc3c(c2)OCO3)c2nc3ccccc3nc12,6.5µM,-,10µM,-,?,?
COC(=O)CNC(c1ccccc1Cl)c1cc(Br)ccc1NS(=O)(=O)c1ccc(C)cc1 (configuration not stated),-,?,?,18µM,-,-
COc1ccc(/C=N/N2CCN(c3ccccc3OC)CC2)cc1OC,-,-,-,?,-,-
CC(C)c1ccc(Nc2n[nH]c(=S)s2)cc1,.,-,.,-,?,-
N=C1SCC(=O)N1c1ncc(Cc2cccc(Cl)c2)s1,?,-,11.6µM,?,-,-
COC(=O)CSC1=NS(=O)(=O)c2ccccc21,?,-,13µM,-,-,?
CCC(=O)Oc1oc(-c2ccccc2)nc1C=Nc1ccccc1OC,?,-,18.4µM,-,-,-
O=C(COc1ccccc1[N+](=O)[O-])NCC1(N2CCCCC2)CCCCC1,-,-,-,-,-,-
COc1ccc(NC(=O)C2CC(=O)n3cnnc3S2)cc1 (configuration not stated),?,-,?,-,-,-
Cn1c(=O)oc2cc(S(=O)(=O)NCCC(=O)N3CCc4ccccc4C3)ccc21,?,-,-,-,?,-
O=S(=O)(N/N=C/c1ccc(N2CCOCC2)cc1)c1ccccc1,-,-,?,-,-,-
CCOC(=O)C1CCCCN1Cc1ccc(C(F)(F)F)cc1 (configuration not stated),-,-,-,-,-,-
O=C(Nc1ccc(O)c(-c2nc3ccccc3o2)c1)C1(c2ccc([N+](=O)[O-])cc2)CCCC1,-,-,?,-,-,-
O=C(CN1N=C(c2ccccc2)CCC1=O)NCc1ccccc1,-,-,-,-,-,-
C/C(=N\NC(=O)c1cc(C2CC2)nc2ccccc12)c1ccc(O)cc1O,1.5µM,?,-,-,?,4.6µM

# Bioassay records as filed in PubChem BioAssay.
